Test results as given in the supplement of paper PMC10849652.
About 8,800 targets were measured; listed, in parts, are those with a hit and a random draw of the rest. About 0.5% of all pairs of compound and target were hits.

compound: CCCS(=O)(=O)Nc1ccc(F)c(C(=O)c2c[nH]c3ncc(-c4ccc(Cl)cc4)cc23)c1F [vemurafenib]; test: log2 fold change, soluble protein after heating vs DMSO (PISA); higher = thermal stabilisation; K562 lysate, 10 uM; active = over 0.2 and 3.5 SD of the protein, either way, in both replicates (recomputed)
Outline: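 Following dounce homogenisation of K562 pellets in PBS pH 7.4 with 1 mM MgCl2, crude extract at 1 mg/mL protein was incubated for 30 min with 10 μM compound. Aliquots were then heated for 3 min over 48°C-58°C and pooled, NP-40 was added to 0.5% at 4°C, and soluble protein was recovered as the supernatant at 21,000xg for 90 min. Channel-sum-equalised TMTpro 16plex LC-MS/MS quantified this protein. Each value, from duplicates, is a log-two fold change in thermal stability relative to solvent controls.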

Sequence of UniProt P46734 (P46734 whole entry, looked up): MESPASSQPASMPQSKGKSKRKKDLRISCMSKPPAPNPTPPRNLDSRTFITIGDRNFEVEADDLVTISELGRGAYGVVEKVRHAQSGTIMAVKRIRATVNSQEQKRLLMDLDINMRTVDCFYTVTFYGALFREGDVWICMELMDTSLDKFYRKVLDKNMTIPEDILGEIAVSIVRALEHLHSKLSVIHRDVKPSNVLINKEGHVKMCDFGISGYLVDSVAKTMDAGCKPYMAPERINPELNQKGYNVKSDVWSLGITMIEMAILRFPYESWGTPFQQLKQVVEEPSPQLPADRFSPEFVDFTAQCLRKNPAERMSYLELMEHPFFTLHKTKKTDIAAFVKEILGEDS
Sequence of UniProt Q13601 (Q13601 whole entry, looked up): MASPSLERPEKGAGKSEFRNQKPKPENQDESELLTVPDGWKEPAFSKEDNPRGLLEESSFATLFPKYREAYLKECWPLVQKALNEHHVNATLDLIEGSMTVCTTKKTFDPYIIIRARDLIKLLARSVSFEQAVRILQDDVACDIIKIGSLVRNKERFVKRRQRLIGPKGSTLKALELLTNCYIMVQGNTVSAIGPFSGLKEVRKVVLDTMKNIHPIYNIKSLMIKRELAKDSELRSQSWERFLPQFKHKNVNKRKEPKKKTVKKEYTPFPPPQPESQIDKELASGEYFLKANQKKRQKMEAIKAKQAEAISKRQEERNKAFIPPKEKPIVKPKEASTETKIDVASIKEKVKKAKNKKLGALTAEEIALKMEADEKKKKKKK
Sequence of UniProt P28838 (P28838 whole entry, looked up): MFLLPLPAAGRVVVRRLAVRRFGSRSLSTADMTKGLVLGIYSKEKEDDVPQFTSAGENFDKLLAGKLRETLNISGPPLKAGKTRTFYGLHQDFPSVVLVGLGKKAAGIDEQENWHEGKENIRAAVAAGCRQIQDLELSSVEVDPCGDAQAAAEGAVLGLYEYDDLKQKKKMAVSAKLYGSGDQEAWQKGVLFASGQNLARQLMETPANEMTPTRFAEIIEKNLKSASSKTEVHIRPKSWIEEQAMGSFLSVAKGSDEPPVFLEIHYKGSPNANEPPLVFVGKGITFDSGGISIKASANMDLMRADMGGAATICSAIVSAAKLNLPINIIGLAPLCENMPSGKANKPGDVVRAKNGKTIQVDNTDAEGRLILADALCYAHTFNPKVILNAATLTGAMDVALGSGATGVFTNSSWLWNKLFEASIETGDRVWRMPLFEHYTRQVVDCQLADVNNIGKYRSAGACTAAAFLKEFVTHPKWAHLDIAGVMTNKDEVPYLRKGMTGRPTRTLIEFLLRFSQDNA
Sequence of UniProt P07948 (P07948 whole entry, looked up): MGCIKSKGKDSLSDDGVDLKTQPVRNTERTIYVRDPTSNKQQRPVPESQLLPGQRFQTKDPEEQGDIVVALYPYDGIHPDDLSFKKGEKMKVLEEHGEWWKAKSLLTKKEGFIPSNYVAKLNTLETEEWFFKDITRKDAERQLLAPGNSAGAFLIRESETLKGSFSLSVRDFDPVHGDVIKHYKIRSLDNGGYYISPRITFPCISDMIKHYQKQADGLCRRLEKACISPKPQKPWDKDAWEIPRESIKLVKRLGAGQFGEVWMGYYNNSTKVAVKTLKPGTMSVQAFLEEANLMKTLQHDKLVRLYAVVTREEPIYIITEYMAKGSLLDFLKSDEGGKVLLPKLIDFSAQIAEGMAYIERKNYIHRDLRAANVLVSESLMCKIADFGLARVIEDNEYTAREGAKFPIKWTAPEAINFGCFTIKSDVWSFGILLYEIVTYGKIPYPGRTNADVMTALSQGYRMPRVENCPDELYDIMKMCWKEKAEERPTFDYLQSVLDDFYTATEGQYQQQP
Sequence of UniProt Q9H0B6 (Q9H0B6 whole entry, looked up): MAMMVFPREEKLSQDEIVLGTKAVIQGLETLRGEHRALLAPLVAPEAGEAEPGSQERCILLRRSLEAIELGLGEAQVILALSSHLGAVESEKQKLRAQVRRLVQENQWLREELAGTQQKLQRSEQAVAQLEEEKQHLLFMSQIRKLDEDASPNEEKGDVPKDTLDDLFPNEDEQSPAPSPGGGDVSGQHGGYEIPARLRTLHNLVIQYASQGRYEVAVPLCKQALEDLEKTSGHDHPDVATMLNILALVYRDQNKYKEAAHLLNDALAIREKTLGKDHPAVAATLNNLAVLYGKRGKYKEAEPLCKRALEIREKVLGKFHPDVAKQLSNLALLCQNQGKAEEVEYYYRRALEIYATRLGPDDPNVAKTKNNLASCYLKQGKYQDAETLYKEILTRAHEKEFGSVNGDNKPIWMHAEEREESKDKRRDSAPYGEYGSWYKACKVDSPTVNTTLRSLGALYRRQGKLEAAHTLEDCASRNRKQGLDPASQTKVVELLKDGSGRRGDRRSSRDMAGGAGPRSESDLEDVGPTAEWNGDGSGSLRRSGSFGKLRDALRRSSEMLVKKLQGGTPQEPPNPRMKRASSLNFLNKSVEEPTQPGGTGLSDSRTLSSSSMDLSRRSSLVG
Sequence of UniProt P27448 (P27448 whole entry, looked up): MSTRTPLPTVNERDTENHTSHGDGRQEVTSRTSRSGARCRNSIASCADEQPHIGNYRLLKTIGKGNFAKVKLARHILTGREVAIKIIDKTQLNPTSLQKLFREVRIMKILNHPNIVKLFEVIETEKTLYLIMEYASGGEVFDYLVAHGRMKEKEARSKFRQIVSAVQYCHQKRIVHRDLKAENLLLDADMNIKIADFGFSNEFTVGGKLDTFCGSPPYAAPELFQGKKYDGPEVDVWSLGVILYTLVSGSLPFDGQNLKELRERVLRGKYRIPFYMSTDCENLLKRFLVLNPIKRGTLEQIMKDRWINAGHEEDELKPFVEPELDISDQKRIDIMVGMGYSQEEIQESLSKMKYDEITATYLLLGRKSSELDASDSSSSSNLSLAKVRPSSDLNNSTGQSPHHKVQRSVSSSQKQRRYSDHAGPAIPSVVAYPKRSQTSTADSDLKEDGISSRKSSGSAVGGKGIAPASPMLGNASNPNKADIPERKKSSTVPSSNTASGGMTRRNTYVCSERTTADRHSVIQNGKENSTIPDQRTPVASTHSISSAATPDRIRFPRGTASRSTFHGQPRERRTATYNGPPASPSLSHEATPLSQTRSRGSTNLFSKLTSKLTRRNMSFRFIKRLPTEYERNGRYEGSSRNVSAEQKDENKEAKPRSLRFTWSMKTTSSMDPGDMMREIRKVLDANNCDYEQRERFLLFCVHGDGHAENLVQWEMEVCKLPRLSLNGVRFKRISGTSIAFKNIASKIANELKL
Sequence of UniProt Q9NS87 (Q9NS87 whole entry, looked up): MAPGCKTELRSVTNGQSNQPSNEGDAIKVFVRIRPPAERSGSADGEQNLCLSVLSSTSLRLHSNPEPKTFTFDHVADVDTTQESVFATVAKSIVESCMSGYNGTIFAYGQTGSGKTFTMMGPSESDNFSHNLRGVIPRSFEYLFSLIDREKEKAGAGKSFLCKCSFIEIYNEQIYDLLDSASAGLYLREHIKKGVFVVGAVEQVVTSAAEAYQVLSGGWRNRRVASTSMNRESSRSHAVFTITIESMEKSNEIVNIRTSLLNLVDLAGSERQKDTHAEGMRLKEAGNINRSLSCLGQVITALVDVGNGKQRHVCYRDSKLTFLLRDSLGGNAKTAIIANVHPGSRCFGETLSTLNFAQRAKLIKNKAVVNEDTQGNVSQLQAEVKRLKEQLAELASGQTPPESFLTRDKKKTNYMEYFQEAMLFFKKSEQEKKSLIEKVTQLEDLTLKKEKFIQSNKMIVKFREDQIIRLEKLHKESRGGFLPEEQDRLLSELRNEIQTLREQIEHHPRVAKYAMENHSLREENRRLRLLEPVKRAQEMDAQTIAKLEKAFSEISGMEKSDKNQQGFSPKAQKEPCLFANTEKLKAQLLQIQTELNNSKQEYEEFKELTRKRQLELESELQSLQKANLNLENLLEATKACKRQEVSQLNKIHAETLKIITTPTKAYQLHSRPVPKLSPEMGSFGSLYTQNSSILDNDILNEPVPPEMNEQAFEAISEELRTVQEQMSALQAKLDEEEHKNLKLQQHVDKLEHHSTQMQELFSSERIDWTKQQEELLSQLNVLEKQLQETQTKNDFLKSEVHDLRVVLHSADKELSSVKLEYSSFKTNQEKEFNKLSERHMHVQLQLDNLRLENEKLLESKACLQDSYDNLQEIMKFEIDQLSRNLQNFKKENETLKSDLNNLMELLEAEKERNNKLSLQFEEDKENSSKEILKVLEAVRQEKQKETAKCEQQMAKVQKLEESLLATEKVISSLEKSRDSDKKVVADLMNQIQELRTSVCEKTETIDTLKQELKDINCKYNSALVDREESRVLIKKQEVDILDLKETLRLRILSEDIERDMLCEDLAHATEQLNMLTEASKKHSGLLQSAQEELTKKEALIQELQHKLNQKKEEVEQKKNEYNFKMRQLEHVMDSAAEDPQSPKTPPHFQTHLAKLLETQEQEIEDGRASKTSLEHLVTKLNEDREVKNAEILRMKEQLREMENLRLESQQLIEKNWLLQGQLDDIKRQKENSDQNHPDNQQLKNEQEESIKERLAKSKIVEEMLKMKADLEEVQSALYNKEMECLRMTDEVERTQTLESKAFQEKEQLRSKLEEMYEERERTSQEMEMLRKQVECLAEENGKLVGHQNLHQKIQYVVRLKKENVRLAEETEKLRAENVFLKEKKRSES
Sequence of UniProt Q7Z3D4 (Q7Z3D4 whole entry, looked up): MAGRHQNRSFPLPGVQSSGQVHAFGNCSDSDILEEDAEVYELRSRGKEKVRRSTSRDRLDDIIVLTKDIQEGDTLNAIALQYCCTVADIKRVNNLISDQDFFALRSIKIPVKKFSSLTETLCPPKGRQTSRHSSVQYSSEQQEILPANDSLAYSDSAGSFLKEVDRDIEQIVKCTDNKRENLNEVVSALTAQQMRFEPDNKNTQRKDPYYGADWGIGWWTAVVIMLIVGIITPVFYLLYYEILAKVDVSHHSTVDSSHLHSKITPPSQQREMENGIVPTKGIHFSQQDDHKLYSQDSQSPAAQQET
Sequence of UniProt O14880 (O14880 whole entry, looked up): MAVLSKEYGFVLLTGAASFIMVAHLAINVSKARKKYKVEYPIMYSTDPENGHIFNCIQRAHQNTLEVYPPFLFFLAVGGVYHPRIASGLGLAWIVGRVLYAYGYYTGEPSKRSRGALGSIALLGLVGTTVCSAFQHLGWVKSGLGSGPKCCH

log2 fold change, inactive:
MED16 (UniProt Q9Y2X0) -0.059
LAP3 (UniProt P28838) 0.107
LUZP1 (UniProt Q86V48) 0.037
KSR1 (UniProt Q8IVT5) 0.021
LTN1 isoform 3 (UniProt O94822) 0.005
MAP2K3 isoform 3 (UniProt P46734) 0.065
MRPL46 (UniProt Q9H2W6) 0.058
MCU (UniProt Q8NE86) 0.011
KIF14 (UniProt Q15058) 0.027
KIF15 (UniProt Q9NS87) -0.01
MAP3K4 (UniProt Q9Y6R4) 0.006
LIMS1 isoform 3 (UniProt P48059) -0.055
KIF11 (UniProt P52732) -0.027
KIFC1 (UniProt Q9BW19) -0.008
MAT2B (UniProt Q9NZL9) 0.036
MFF isoform 2 (UniProt Q9GZY8) 0.019
KPNA2 (UniProt P52292) 0.001
MED8 isoform 2 (UniProt Q96G25) -0.022
MAPK8 isoform 3 (UniProt P45983) 0.06
MGST3 (UniProt O14880) 0.012
KIF4A (UniProt O95239) 0.005
MPP1 (UniProt Q00013) 0.014
MAP4 (UniProt E7EVA0) -0.019
LARS2 (UniProt Q15031) -0.015
LIMK2 isoform 3 (UniProt P53671) 0.031
KPNA4 (UniProt O00629) -0.003
MAP7D3 (UniProt Q8IWC1) -0.153
METTL7A (UniProt Q9H8H3) -0.08
LYN (UniProt P07948) 0.285
LUC7L (UniProt Q9NQ29) 0.019
LYSMD3 (UniProt Q7Z3D4) 0.025
KRR1 (UniProt Q13601) 0.057
METTL2A (UniProt Q96IZ6) 0.073
MARK3 (UniProt P27448) -0.003
MLH1 (UniProt P40692) 0.042
KLC2 (UniProt Q9H0B6) 0.066
MCCC1 (UniProt Q96RQ3) 0.065
MAPK3 (UniProt P27361) 0.013
MITD1 (UniProt Q8WV92) 0.044
